Source: PMC4336329 (PLoS ONE, 2015)
Screen size: about 310,000 compounds; about 14,000 (4.5%) showed an effect of 50% or more. The effect is printed as a negative number. The full list was thinned out, with strong results kept by preference.

biological target: human ether-à-go-go-related gene (hERG) potassium channel (human, UniProt Q12809); assay: primary screen, population patch clamp on CHO cells stably expressing hERG; higher = less effect of the substance
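Also: peak tail current of the secondary pulse compared with the same well before compound.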

human ether-à-go-go-related gene (hERG) potassium channel, sequence (Q12809 whole entry, looked up): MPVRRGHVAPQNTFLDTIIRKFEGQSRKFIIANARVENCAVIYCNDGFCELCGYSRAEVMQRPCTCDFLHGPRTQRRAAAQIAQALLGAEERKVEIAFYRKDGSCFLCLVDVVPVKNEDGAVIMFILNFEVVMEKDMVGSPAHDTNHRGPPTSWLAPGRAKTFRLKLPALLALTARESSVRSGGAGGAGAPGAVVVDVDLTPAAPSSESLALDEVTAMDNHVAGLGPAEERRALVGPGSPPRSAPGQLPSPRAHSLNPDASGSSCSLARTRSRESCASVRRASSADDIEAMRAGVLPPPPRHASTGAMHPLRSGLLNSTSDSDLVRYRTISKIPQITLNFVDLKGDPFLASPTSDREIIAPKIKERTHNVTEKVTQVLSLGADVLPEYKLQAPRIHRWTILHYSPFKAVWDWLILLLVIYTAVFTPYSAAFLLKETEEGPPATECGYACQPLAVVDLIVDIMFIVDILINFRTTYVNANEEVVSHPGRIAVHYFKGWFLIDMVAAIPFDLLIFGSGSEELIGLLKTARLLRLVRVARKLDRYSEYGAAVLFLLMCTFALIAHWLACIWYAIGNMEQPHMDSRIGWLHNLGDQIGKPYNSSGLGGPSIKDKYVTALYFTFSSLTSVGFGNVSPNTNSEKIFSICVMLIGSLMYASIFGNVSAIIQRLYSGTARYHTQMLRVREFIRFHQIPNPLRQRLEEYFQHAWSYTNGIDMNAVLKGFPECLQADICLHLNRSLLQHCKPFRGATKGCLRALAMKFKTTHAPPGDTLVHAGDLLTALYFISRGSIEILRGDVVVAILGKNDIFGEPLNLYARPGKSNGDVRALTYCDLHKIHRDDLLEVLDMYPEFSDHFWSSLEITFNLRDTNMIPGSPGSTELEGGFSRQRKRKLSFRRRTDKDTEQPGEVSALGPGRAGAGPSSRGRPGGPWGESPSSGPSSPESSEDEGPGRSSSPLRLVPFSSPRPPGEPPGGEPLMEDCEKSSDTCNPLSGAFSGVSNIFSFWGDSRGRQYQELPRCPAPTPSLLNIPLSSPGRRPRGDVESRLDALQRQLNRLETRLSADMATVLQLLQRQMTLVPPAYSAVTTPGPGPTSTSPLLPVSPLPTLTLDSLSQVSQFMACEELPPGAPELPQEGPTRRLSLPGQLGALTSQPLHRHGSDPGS

Row | SMILES | hERG current change (%, negative = inhibition) at 10uM [%]
1 | Cc1sc2nc(CN3CCOCC3)nc(NS(=O)(=O)c3ccccc3)c2c1C | 9.1
2 | COc1ccc(/C=N\NC(=O)CNC(=O)C2COc3ccccc3O2)cc1[N+](=O)[O-] (centres unmarked) | -73.8
3 | COc1cc(CN2CCC(C(=O)N3CCN(c4ccccc4F)CC3)CC2)ccc1O.O=C(O)C(=O)O | -19.9
4 | CCN(CC(=O)Nc1ccc(OC)cc1)C(=O)CSCC(=O)Nc1ccc(C)cc1 | -23.5
5 | CCc1ccccc1NC(=O)c1ccccc1N1C(=O)C2C3C=CC(C3)C2C1=O (centres unmarked) | 18.3
6 | Cc1c(Br)c(C(F)(F)F)nn1CC(=O)NCc1ccccc1 | 31.8
7 | CCOc1ccc(C2CC(c3cccc(OC)c3)Nc3nc(N)nn32)cc1 (centres unmarked) | -26
8 | COc1ccc(Cc2nc(C(=O)Nc3ccc(Cl)cc3)cs2)cc1 | -42.8
9 | Cc1ccc(S(=O)(=O)N2CCN(C(=O)C3CSC4(C)CCC(=O)N34)CC2)cc1C (centres unmarked) | -13.8
10 | CC(C)[C@H](NC(=O)[C@@H]1Cc2ccccc2CN1)C(=O)Nc1ccc2c(c1)OCCO2 | -30.2
11 | C=C1c2cc(CC)ccc2NC(=O)N1c1ccc(C)cc1 | 8.71
12 | Cc1cccc2sc(N(CCCN3CCOCC3)C(=O)CS(=O)(=O)c3ccc(F)cc3)nc12.Cl | -16.9
13 | CC(C)C(=O)Nc1cccc(NC(=O)c2cc3ccccc3o2)c1 | -22
14 | CNc1nc(N(C)C)nc(N(C)C)n1 | -7.71
15 | O=C(O)C[C@H]1c2cc(C(F)(F)F)ccc2S(=O)(=O)N1C1CCCCC1 | 30.3
16 | COc1ccc(CCNC(=O)C2CCN(S(=O)(=O)c3c(C)noc3C)CC2)cc1OC | -16.9
17 | Cc1ccc(NC(=S)N(CCCN2CCOCC2)Cc2cccnc2)cc1C | 7.44
18 | COc1cc2ccccc2cc1C(=O)Nc1nnc(-c2ccncc2)o1 | -52.3
19 | CC(C)C[C@@H](CO)N1CCN(Cc2ccccc2)CCC1=O | 6.02
20 | COc1ccc(Cl)cc1Nc1nc(NCCO)nc(N2CCCCC2)n1 | -3.45
21 | COc1ccc2cc(CN(CCCN3CCOCC3)Cc3nnnn3C3CCCC3)c(=O)[nH]c2c1 | -59.7
22 | O=C(O)C1CCCN(S(=O)(=O)c2cccs2)C1 (centres unmarked) | 4.67
23 | Oc1cccc(C=NCc2ccccc2)c1 | 8.22

Row | SMILES | hERG current change (%, negative = inhibition) at 10uM [%]
24 | O=C(CCNC(=O)c1ccc(Br)cc1)Nc1cccc(S(=O)(=O)N2CCCCCC2)c1 | -34.1
25 | Cc1ccc(CS(=O)(=O)Cc2ccc(C(=O)NCCCN3CCOCC3)o2)cc1 | 6.75
26 | CCOC(=O)c1cnc(SCC(=O)N2CCN(C(=O)c3ccco3)CC2)nc1N | -29.3
27 | CN(C)CCCN1C(=O)CSC1c1ccc([N+](=O)[O-])cc1.Cl (centres unmarked) | -46
28 | O=C(CCC1CCCC1)N1CCN(C(=O)COc2ccccc2)CC1 | -28.8
29 | O=C(CN1CCN(S(=O)(=O)c2ccc(Cl)cc2)CC1)NC1CCCC1 | -50.2
30 | O=C(CN1CCN(Cc2ccccc2)CC1)Nc1cccc(S(=O)(=O)N2CCCCCC2)c1 | -76.3
31 | Cn1cc(/C=C(\NC(=O)c2ccccc2)C(=O)NCCCN2CCOCC2)c2ccccc21 | 3.43
32 | COC(=O)c1ccc(Nc2cc(C)nc3ccc(C)cc23)cc1.Cl | -55.6
33 | Cc1ncc(CO)c(/C=N/Nc2cccc(Cl)n2)c1O.Cl | 8.89
34 | O=C(NC(=S)N1CCN(c2ccc([N+](=O)[O-])cc2)CC1)c1ccccc1Cl | -39.8
35 | Cc1nc(NCCCN2CCOCC2)c2oc3ccccc3c2n1.Cl | -15.5
36 | CCC(C)n1c(=N)c(C#N)cc2c(=O)n3cccc(C)c3nc21 (centres unmarked) | -66.9
37 | COc1ccccc1N1CCN(C/C(C)=C/c2ccccc2)CC1 | -63.4
38 | CN(CC(=O)Nc1cccc(F)c1)C(=O)CCCNC(=O)c1ccc(Cl)cc1 | -36.7
39 | CCCCOC(=O)Nc1cc(Cl)ccc1C | 1.24
40 | CCCNC(=O)C1(CC2CC(c3ccccc3)=NO2)CCN(C(=O)CCCCCBr)CC1 (centres unmarked) | -50
41 | CCOc1ccccc1/C=N/NC(=O)c1nnn(-c2nonc2N)c1CN1CCC(C)CC1 | 9.08
42 | O=S(=O)(c1ccccc1)c1nc(-c2ccc(F)cc2)oc1NCC1CCCO1 (centres unmarked) | -34.6
43 | COC(=O)c1ccc(NC(=O)C23CC4CC(C2)CC(n2cncn2)(C4)C3)cc1 | -22
44 | COc1cc(C(=O)N2CCN(C(=O)c3cc(-c4ccc(Br)cc4)n[nH]3)CC2)cc(OC)c1OC | -73.3
45 | O=C(C1CCCCC1)N1CC(=O)N2CCc3ccccc3C2C1 (centres unmarked) | 10.2
46 | Cn1cnc2c1c(=O)n(Cc1ccc(F)cc1Cl)c(=O)n2C | 5.82

Row | SMILES | hERG current change (%, negative = inhibition) at 10uM [%]
47 | O=C(CNC(=O)c1sc2ccccc2c1Cl)NC1CC1 | 3.65
48 | Cc1oc(C(C)(C)C)cc1C(=O)N1CCN(c2ccc(C(F)(F)F)cn2)CC1 | -5.33
49 | COc1ccc(S(=O)(=O)Nc2cccc(-n3cnnn3)c2)cc1 | 1.11
50 | CCc1nc2c3cnn(-c4cc(Cl)ccc4C)c3ncn2n1 | 5.24
51 | Cc1nc(SCC(=O)Nc2c(C)nn(C)c2C)c2cnn(-c3ccccc3)c2n1 | 14
52 | CC(=O)c1cn(CC(=O)Nc2ccccc2F)c2ccccc12 | 2.54
53 | Oc1c(Cl)cc(Cl)cc1C=Nc1ccc2c(c1)OCCO2 | 21.2
54 | Cc1ccc(NC(=O)Cn2c(-c3ccc(F)cc3)cnc2SCC(=O)Nc2c(C)cccc2C)cc1 | 16
55 | CC(C)c1ccc(N=C2N=C(N)c3ccccc32)cc1 | -59.2
56 | COc1ccccc1OC(C)C(=O)N1CC(=O)Nc2ccccc21 (centres unmarked) | 15.8
57 | NC(=O)C1CCN(C(=O)CCCCCn2c(=O)[nH]c3ccsc3c2=O)CC1 | 0.397
58 | COc1cccc(NC(=O)[C@@H]2CCCN2S(=O)(=O)c2cccc3cccnc23)c1 | -5.87
59 | Cc1ccc(C(=O)N2CCN(c3cc(=O)[nH]nc3-c3ccccc3)CC2)cc1 | -41.7
60 | COc1cc(NC(=O)COC(=O)CNC(=O)c2ccc(C)s2)cc(OC)c1 | 4.76
61 | O=S(=O)(NCCc1csc(-c2ccccc2)n1)c1cccnc1 | 8.48
62 | CC(=O)Nc1ccc(S(=O)(=O)N2CCCC(C(=O)N3CCN(c4ccccc4)CC3)C2)cc1 (centres unmarked) | -50.9
63 | COC(=O)c1sc2nc(N)c(C#N)cc2c1N | 31.1
64 | CCOC(=O)C1CCN(Cc2cnc(Oc3ccc(N)cc3)s2)CC1 | -10.6
65 | COc1ccc(C2C(C#N)=C(N)Oc3n[nH]c(C)c32)cc1CN1CCN(c2ccc(F)cc2)CC1 (centres unmarked) | -65.6
66 | COc1cc(/C=C2\CCC(C3CCCC3)C2=O)cc(OC)c1OC (centres unmarked) | 9.98
67 | CCN(C(=O)CN1C(=O)c2ccc([N+](=O)[O-])cc2C1=O)C1CCS(=O)(=O)C1 (centres unmarked) | 13.8
68 | O=C(NCCc1ccccc1)C1CCN(S(=O)(=O)c2ccc(-c3nn[nH]n3)cc2)CC1 | -18.7
69 | Cc1ccc(C)c(-c2[nH]ncc2CN2CCCC(CO)(Cc3ccccc3C)C2)c1 (centres unmarked) | -47.8

Row | SMILES | hERG current change (%, negative = inhibition) at 10uM [%]
70 | CN(C)CCN(Cc1ccccc1)C(=O)[C@H](Cc1ccccc1)N1C(=O)c2ccccc2C1=O | -30.1
71 | O=C(O)c1cccc(Nc2ncnc3ccccc23)c1 | 17.3
72 | O=C(c1cccc(F)c1)N1CCN(c2ccc([N+](=O)[O-])c(N3CCOCC3)c2)CC1 | -25
73 | CCOC(=O)N1CCN(c2ccc(O)cc2)CC1 | 15.6
74 | CCN(CC)c1ccc(Nc2nc(N3CCOCC3)c3ccccc3n2)cc1 | -71.8
75 | CCSc1nnc(NC(=O)C2CCCCC2C(=O)OCC(F)(F)C(F)F)s1 (centres unmarked) | 17.9
76 | O=C(NC(=S)N1CCN(c2ccc([N+](=O)[O-])cc2)CC1)c1ccco1 | -61.2
77 | COc1ccc(Cl)cc1NC(=O)CSc1nc(C)cc(C)n1 | -32.6
78 | CC1CCN(S(=O)(=O)c2cc(C(=O)N3CCN(c4ncccn4)CC3)ccc2Br)CC1 | -72.4
79 | CCc1ccc(-c2nc(CN3CCC(C(=O)NCCN(CC)c4ccccc4)CC3)c(C)o2)cc1 | -69.5
80 | C=CCOc1ccccc1CN1CCCN(C)CC1 | 6.51
81 | CCc1ccc2nc3nc(C)cc(C)c3c(N)c2c1 | 1.12
82 | COc1ccc(C(=O)c2ccc(N3CCOCC3)c([N+](=O)[O-])c2)cc1 | -43.7
83 | O=C(Nc1ccc2cn[nH]c2c1)c1ccc(S(=O)(=O)N2CCOCC2)cc1 | -19.7
84 | COc1ccc(NC(=S)NCCc2ccc(F)cc2)c(OC)c1 | -19.4
85 | CC(=O)Nc1ccc(CN2CCC(CO)(CCOc3ccccc3)CC2)cc1 | -69.9
86 | O=C(CCS(=O)(=O)c1ccccc1)N1CCN(c2cccc(C(F)(F)F)c2)CC1 | -43.1
87 | CCOc1c2ccccc2nn1CCOC | 5.42
88 | COc1ccccc1CCNS(=O)(=O)c1cn(C)nc1C | 1.14
89 | Cc1cc(OCCCC(=O)NCCN2C(=O)S/C(=C\c3cccnc3)C2=O)ccc1Cl | -6.35
90 | Cc1ccc(CSc2nnc3ccc(-c4ccncc4)nn23)cc1 | -42.4
91 | COCCNC(=O)c1nn2cccnc2c1Cl | -11.3
92 | COc1ccc(C)c2sc(N(CCCN(C)C)C(=O)c3ccc(S(=O)(=O)N(C)C)cc3)nc12.Cl | -61.5
